Compound activity deposited in PubChem by National Center for Advancing Translational Sciences (NCATS).
Hits are enriched below; roughly 6.8% of the tested compounds scored in any of these assays.
PINK1 modulator: changes PINK1 expression; 410,000 compounds, 0.2% hits; PINK1 immunofluorescence, high-content cytometry, 24 h; Potency, µM (series often up to 76.6 µM), for inactives: at the highest dose activation (PINK1 increase), most hits filed as activators; active means well fitted activation curve with a large enough effect; inconclusive means small, poorly fitted or top-dose-only effect; cell line not stated here; further: % of control where 0% means no effect; nearly all actives have a fitted effect of over 65% in size
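Cells are seeded, rested 12 hours, then given compound at five concentrations or DMSO for 24 hours. After fixation, blocking and antibody staining, PINK1 amount and mitochondrial localization are scored; CCCP serves as control.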
KB-V1 MDR tox: KB-V1 MDR subline cytotoxicity; AID 1347076; KB-V1 MDR cells viability, CellTiter-Glo, 72 h; 400,000 compounds, 3.4% hits; Potency, µM (doses to about 46.1 µM), actives largely listed as cytotoxic; further: on the % scale 0 is the no-effect control and ±100 the full control effect; nearly all actives have a fitted effect of over 60% in size
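Cells of the MDR subline KB-V1 are plated, dosed with compound at multiple concentrations, and incubated 72 h at 37 degrees C; CellTiter-Glo is then added and luminescence read after 10 min.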
TSG101-PTAP inh: blocks PTAP/TSG101 interaction to inhibit HIV-1 budding. Potency, µM (top dose mostly 115 µM), inactives show at the top dose activity change, negative = inhibition, usual class: inhibitors. Fluorescence polarization, FITC-PTAP peptide / Tsg101 binding. 340,000 tested, under 10 active. Q99816; active means well fitted inhibition curve with a large enough effect in the main read-out, with a control signal flat, not every such curve was filed as active; inconclusive means small, poorly fitted or top-dose-only effect, or effect the other way, or a change in a side signal; inactive means no such curve, though single readings can be large or run the other way; further: % of control where 0% means no effect
Target sequence (Q99816 whole entry, looked up): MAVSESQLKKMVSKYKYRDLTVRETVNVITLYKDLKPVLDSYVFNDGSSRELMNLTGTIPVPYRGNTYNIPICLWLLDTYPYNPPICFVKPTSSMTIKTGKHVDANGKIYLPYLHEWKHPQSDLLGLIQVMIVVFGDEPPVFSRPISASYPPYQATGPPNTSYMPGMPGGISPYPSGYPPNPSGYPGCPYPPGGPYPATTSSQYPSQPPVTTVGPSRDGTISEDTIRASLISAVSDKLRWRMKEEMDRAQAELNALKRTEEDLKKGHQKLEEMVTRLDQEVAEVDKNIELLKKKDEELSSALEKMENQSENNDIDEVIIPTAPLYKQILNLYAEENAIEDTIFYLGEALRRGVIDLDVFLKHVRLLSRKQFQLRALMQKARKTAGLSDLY
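Fluorescence anisotropy tracks displacement of a FITC-tagged PTAP peptide (50 nM) from the Tsg101 binding domain (10 uM), following a 20 min room-temperature incubation at pH 7.5.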
SW480 rereplic: DNA re-replication induction in SW480 cells | Potency, µM (doses to about 46.1 µM), for the others: at the highest dose re-replication activation, actives largely listed as activators | 340,000 compounds, 1.8% hits | SW480 DNA re-replication, Hoechst DNA content imaging, 48 h | AID 624297; further: % of control where 0% means no effect; nearly all actives have a fitted effect of over 55% in size
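Treated cells incubate 48 hr (37 C, 5% CO2), are stained 40 min with Hoechst, and nuclear fluorescence is enumerated; a rise in nuclei with high DNA signal marks re-replication.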
MCF10A rerep: induces DNA re-replication in MCF 10a normal breast cells; Potency, µM (top dose mostly 46.1 µM), inactives show at the highest dose activity, positive = re-replication, actives largely listed as activators; MCF 10A DNA re-replication, Hoechst nuclear intensity, 48 h; 350,000 compounds, 2.9% hits; further: % of control where 0% means no effect; nearly all actives have a fitted effect of over 50% in size
KB-3-1 tox: KB-3-1 parental cell cytotoxicity. Potency, µM (series often up to 46.1 µM), usual class: cytotoxic. KB-3-1 viability, CellTiter-Glo ATP luminescence, 72 h. AID 1347075. 400,000 compounds, 1.4% hits; further: on the % scale 0 is the no-effect control and ±100 the full control effect; nearly all actives have a fitted effect of over 60% in size
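Using CellTiter-Glo luminescence, growth of non-resistant KB-3-1 adenocarcinoma cells is assessed 72 h after pin-tool compound addition at 37 °C. Normalized responses across the concentration series yield fitted curves.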
An asterisk follows results filed as active; i = inactive; ? = inconclusive; . = no result given; [ ] = dose if it differs, or a comment. Unless noted, the call rests on the fitted dose curve; in most records, active means well fitted curve in the direction sought with a large enough effect; inconclusive means small, poorly fitted or top-dose-only effect, or another doubt; inactive means no such curve, though single readings can be large; an effect the other way counts as inactive or inconclusive. Potency means the concentration at half of the fitted maximal effect.

SMILES	PINK1 modulator	KB-V1 MDR tox	TSG101-PTAP inh	SW480 rereplic	MCF10A rerep	KB-3-1 tox
O=c1c2ccccc2nc(-c2ccccc2)n1Cc1ccco1	-1%[38.3 µM]	12µM*	-2%	-13%	16%	i
CCOC(=O)NC(=O)CSc1nnnn1-c1ccc(Cl)cc1	-6%[38.3 µM]	i	-6%	5.2µM*	1.8µM*	i
Cc1ccc(-n2c(Cc3cccn3C)nnc2SCC(=O)Nc2ccc3c(c2)OCO3)cc1	-5%[38.3 µM]	3.7µM*	-4%	?	19%	i
CN(C)S(=O)(=O)N1CCN(S(=O)(=O)c2ccc(F)cc2)CC1	?	i	-4%	9%	4%	i
CCC(Oc1ccccc1)C(=O)N(Cc1ccccc1)c1ccccn1 (stereo not drawn)	6%	16µM*	-1%	-12%	-11%	?
CC(C)OCCCNC(=O)C(=O)Nc1ccc2nc3n(c(=O)c2c1)CCCCC3	7%	i	.	.	.	i
CN(C)c1ccc(/C=N/NC(=O)Cn2nnc3ccccc32)cc1	1%	i	-2%	-11%	-2%	i
COc1ccccc1C=C1SC(=S)NC1=O	0%	i	-7%	0%	17%	i
O=C(CSc1nc2ccccc2nc1N1CCCCC1)N1CCN(c2ccccc2)CC1	0%	21µM*	0%	1%	4.1µM*	?
COc1ccc2sc3ccccc3c(=O)c2c1	-1%	?	-3%	?	?	i
CCOC(=O)c1ccc(N/C=C\C(=O)c2cccc(OC)c2)cc1	5%	i	-3%	7%	?	i
Cc1ccc(-c2nc3ccccc3c(=O)n2Cc2ccccc2)cc1	-1%	13µM*	1%	0%	?	i
COC(=O)[C@@H]1CCCN1Cc1ccc2c(c1)CN(Cc1coc3ccc(C)cc3c1=O)CCO2	1%	.	.	.	.	.
COc1ccccc1C1CN(Cc2cccc(C)n2)Cc2ccccc2O1 (stereo not drawn)	3%	.	.	.	.	.
Cc1cccc(NC(=O)CSc2nnc3c4ccccc4n(C)c3n2)c1	1%	i	.	.	.	i
CC1=NN(C(N)=S)C(=O)C1N=Nc1c(C)cc(C)cc1C (stereo not drawn)	0%	?	-2%	-13%	?	4.6µM*
N#C/C(=C/c1ccc(N2CCOCC2)o1)c1nc2ccccc2[nH]1	25µM*	?	?	0%	18%	i
COc1ccc(-n2cnc3cc(NC(=O)c4ccco4)ccc32)cc1	-8%[38.3 µM]	16µM*	0%	12%	18%	?
CC(C)CCC(CCNCc1ccccn1)c1ccc(Cl)cc1 (stereo not drawn)	-2%	10µM*	0%	?	?	?
O=C(Nc1nnc(-c2ccncc2)s1)Oc1ccc2ccccc2c1	.	i	.	.	.	?
